In PubChem BioAssay AID1159580 (chemical genetic matrix, 2015):
Screen size: about 5,500 compounds; about 2,000 (36%) were called active. About 18% were inconclusive and are not listed. Cut-off read from the data, not from the text of the source: active = normalized growth mostly below about 0.91 (no sharp cut-off); inconclusive = no clear call, values can overlap the other calls; inactive = mostly above about 0.92. The list shows a part of the results.

Assay: chemical genetic growth profiling, strain panel (AID 1159580);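 note: tested at 20 µM; growth read once vehicle control cultures reached saturation at 30 °C; 1 = growth at the plate median or of vehicle wells; lower values mean less growth of the strain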
Conditions: growth OD
[1] = S. cerevisiae deletion strains, locus YAL013W, strain DEP1, stronger effect = lower value
[2] = S. cerevisiae deletion strains, locus YGR078C, strain PAC10, stronger effect = lower value
[3] = S. cerevisiae deletion strains, locus YGR229C, strain SMI1, stronger effect = lower value
[4] = S. cerevisiae deletion strains, locus YJR075W, strain HOC1, stronger effect = lower value
[5] = S. cerevisiae deletion strains, locus YMR307W, strain GAS1, stronger effect = lower value
[6] = S. cerevisiae deletion strains, locus YPL055C, strain LGE1, stronger effect = lower value
[7] = S. cerevisiae deletion strains, locus YPL241C, strain CIN2, stronger effect = lower value

Measured: normalized growth

CC(=O)[C@H]1CC[C@H]2[C@@H]3CCC4=CC(=O)CC[C@]4(C)[C@H]3CC[C@]12C
inactive: [1] 0.994 | S. cerevisiae deletion strains, locus YAL040C, strain CLN3, stronger effect = lower value 0.992 | S. cerevisiae deletion strains, locus YCL061C, strain MRC1 (second series), stronger effect = lower value 1 | S. cerevisiae deletion strains, locus YDR363W, strain ESC2, stronger effect = lower value 1.01 | S. cerevisiae deletion strains, locus YER002W, strain NOP16, stronger effect = lower value 0.973 | [2] 0.998 | [4] 0.99 | [5] 0.979 | S. cerevisiae deletion strains, locus YNL175C, strain NOP13, stronger effect = lower value 0.991 | S. cerevisiae deletion strains, locus YNL197C, strain WHI3, stronger effect = lower value 0.986 | S. cerevisiae deletion strains, locus YNL224C, strain SQS1, stronger effect = lower value 0.992 | S. cerevisiae deletion strains, locus YOR083W, strain WHI5 (second series), stronger effect = lower value 1.01 | [6] 0.99 | [7] 0.995
active: [3] 1.17 [resistant]

CC(=O)C1CCC2C3CC(=O)C4=CC(=O)CCC4(C)C3CCC12C (stereo unspecified)
inactive: [1] 0.971 | S. cerevisiae deletion strains, locus YBR021W, strain FUR4, stronger effect = lower value 0.995 | S. cerevisiae deletion strains, locus YBR229C, strain ROT2, stronger effect = lower value 0.955 | S. cerevisiae deletion strains, locus YCL029C, strain bik1, stronger effect = lower value 0.972 | S. cerevisiae deletion strains, locus YDL035C, strain GPR1, stronger effect = lower value 0.971 | S. cerevisiae deletion strains, locus YDL074C, strain BRE1, stronger effect = lower value 0.875 | S. cerevisiae deletion strains, locus YDL101C, strain DUN1, stronger effect = lower value 0.935 | S. cerevisiae deletion strains, locus YDL134C, strain PPH21, stronger effect = lower value 0.976 | S. cerevisiae deletion strains, locus YDL185W, strain tfp1, stronger effect = lower value 0.946 | S. cerevisiae deletion strains, locus YDL192W, strain arf1, stronger effect = lower value 0.982 | S. cerevisiae deletion strains, locus YDR101C, strain arx1, stronger effect = lower value 0.99 | S. cerevisiae deletion strains, locus YDR150W, strain NUM1, stronger effect = lower value 0.95 | S. cerevisiae deletion strains, locus YDR162C, strain NBP2, stronger effect = lower value 0.866 | S. cerevisiae deletion strains, locus YDR318W, strain mcm21, stronger effect = lower value 0.996 | S. cerevisiae deletion strains, locus YDR388W, stronger effect = lower value 0.983 | S. cerevisiae deletion strains, locus YDR502C, strain sam2, stronger effect = lower value 0.95 | S. cerevisiae deletion strains, locus YEL061C, strain CIN8, stronger effect = lower value 0.981 | S. cerevisiae deletion strains, locus YER110C, stronger effect = lower value 0.971 | S. cerevisiae deletion strains, locus YER155C, strain BEM2, stronger effect = lower value 1 | S. cerevisiae deletion strains, locus YER167W, strain BCK2, stronger effect = lower value 0.995 | S. cerevisiae deletion strains, locus YGL078C, strain dbp3, stronger effect = lower value 0.979 | S. cerevisiae deletion strains, locus YGL086W, strain mad1, stronger effect = lower value 1.01 | S. cerevisiae deletion strains, locus YGL248W, strain PDE1, stronger effect = lower value 0.967 | [2] 0.928 | S. cerevisiae deletion strains, locus YGR135W, strain pre9, stronger effect = lower value 0.926 | [3] 1.03 | S. cerevisiae deletion strains, locus YGR252W, strain gcn5, stronger effect = lower value 1.02 | S. cerevisiae deletion strains, locus YHR030C, strain SLT2, stronger effect = lower value 0.995 | S. cerevisiae deletion strains, locus YHR079C, strain IRE1 (second series), stronger effect = lower value 0.984 | S. cerevisiae deletion strains, locus YHR094C, strain hxt1, stronger effect = lower value 0.982 | S. cerevisiae deletion strains, locus YHR129C, strain ARP1, stronger effect = lower value 0.985 | S. cerevisiae deletion strains, locus YHR200W, strain rpn10, stronger effect = lower value 0.982 | S. cerevisiae deletion strains, locus YIL066C, strain RNR3, stronger effect = lower value 0.948 | S. cerevisiae deletion strains, locus YIL073C, strain SPO22, stronger effect = lower value 0.99 | S. cerevisiae deletion strains, locus YIL125W, strain kgd1, stronger effect = lower value 0.983 | S. cerevisiae deletion strains, locus YIR030C, strain dcg1, stronger effect = lower value 0.982 | S. cerevisiae deletion strains, locus YJL095W, strain BCK1, stronger effect = lower value 0.965 | S. cerevisiae deletion strains, locus YJL134W, strain LCB3, stronger effect = lower value 0.975 | S. cerevisiae deletion strains, locus YJL168C, strain set2, stronger effect = lower value 0.978 | S. cerevisiae deletion strains, locus YJL187C, strain SWE1 (second series), stronger effect = lower value 0.931 | S. cerevisiae deletion strains, locus YJR043C, strain POL32, stronger effect = lower value 1.01 | [4] 0.953 | S. cerevisiae deletion strains, locus YKL009W, strain mrt4, stronger effect = lower value 0.968 | S. cerevisiae deletion strains, locus YKL068W, stronger effect = lower value 0.982 | S. cerevisiae deletion strains, locus YKL085W, strain MDH1 (second series), stronger effect = lower value 0.943 | S. cerevisiae deletion strains, locus YKL085W, strain MDH1, stronger effect = lower value 0.943 | S. cerevisiae deletion strains, locus YKL190W, strain CNB1, stronger effect = lower value 0.964 | S. cerevisiae deletion strains, locus YKR001C, strain vps1, stronger effect = lower value 0.971 | S. cerevisiae deletion strains, locus YLR039C, strain RIC1, stronger effect = lower value 0.735 | S. cerevisiae deletion strains, locus YLR058C, strain SHM2, stronger effect = lower value 0.971 | S. cerevisiae deletion strains, locus YLR102C, strain apc9, stronger effect = lower value 0.971 | S. cerevisiae deletion strains, locus YLR262C, strain YPT6, stronger effect = lower value 0.749 | S. cerevisiae deletion strains, locus YLR268W, strain sec22, stronger effect = lower value 0.928 | S. cerevisiae deletion strains, locus YLR330W, strain CHS5, stronger effect = lower value 0.989 | S. cerevisiae deletion strains, locus YLR342W, strain FKS1 (second series), stronger effect = lower value 1.01 | S. cerevisiae deletion strains, locus YLR371W, strain rom2, stronger effect = lower value 0.986 | S. cerevisiae deletion strains, locus YLR418C, strain cdc73, stronger effect = lower value 0.862 | S. cerevisiae deletion strains, locus YML016C, strain PPZ1, stronger effect = lower value 0.979 | S. cerevisiae deletion strains, locus YML032C, strain rad52, stronger effect = lower value 1.01 | S. cerevisiae deletion strains, locus YML124C, strain tub3, stronger effect = lower value 0.998 | S. cerevisiae deletion strains, locus YMR078C, strain ctf18, stronger effect = lower value 0.968 | S. cerevisiae deletion strains, locus YMR223W, strain ubp8, stronger effect = lower value 1 | S. cerevisiae deletion strains, locus YMR263W, strain SAP30, stronger effect = lower value 0.936 | [5] 1.01 | S. cerevisiae deletion strains, locus YNL067W, strain RPL9B, stronger effect = lower value 0.936 | S. cerevisiae deletion strains, locus YNL128W, strain TEP1, stronger effect = lower value 0.924 | S. cerevisiae deletion strains, locus YNL153C, strain GIM3, stronger effect = lower value 0.922 | S. cerevisiae deletion strains, locus YNL233W, strain BNI4, stronger effect = lower value 0.972 | S. cerevisiae deletion strains, locus YNL250W, strain rad50, stronger effect = lower value 0.948 | S. cerevisiae deletion strains, locus YNL271C, strain bni1, stronger effect = lower value 0.983 | S. cerevisiae deletion strains, locus YNL298W, strain CLA4, stronger effect = lower value 0.968 | S. cerevisiae deletion strains, locus YNL307C, strain MCK1, stronger effect = lower value 0.971 | S. cerevisiae deletion strains, locus YNL322C, strain KRE1, stronger effect = lower value 0.977 | S. cerevisiae deletion strains, locus YNR052C, strain pop2, stronger effect = lower value 0.989 | S. cerevisiae deletion strains, locus YOL006C, strain TOP1, stronger effect = lower value 0.846 | S. cerevisiae deletion strains, locus YOL012C, strain htz1 0.923 | S. cerevisiae deletion strains, locus YOL147C, strain pex11, stronger effect = lower value 0.99 | S. cerevisiae deletion strains, locus YOR061W, strain CKA2, stronger effect = lower value 0.942 | S. cerevisiae deletion strains, locus YOR069W, strain VPS5, stronger effect = lower value 0.975 | S. cerevisiae deletion strains, locus YOR136W, strain idh2, stronger effect = lower value 0.984 | S. cerevisiae deletion strains, locus YOR144C, strain elg1, stronger effect = lower value 0.988 | S. cerevisiae deletion strains, locus YOR184W, strain ser1, stronger effect = lower value 0.959 | S. cerevisiae deletion strains, locus YOR316C, strain cot1, stronger effect = lower value 0.968 | [6] 0.852 | [7] 0.974 | S. cerevisiae deletion strains, locus YPR119W, strain clb2, stronger effect = lower value 0.99 | S. cerevisiae deletion strains, locus YPR141C, strain kar3, stronger effect = lower value 0.957 | S. cerevisiae deletion strains, locus YPR163C, strain tif3, stronger effect = lower value 0.967 | S. cerevisiae deletion strains, locus YPR167C, strain met16, stronger effect = lower value 0.979 | S. cerevisiae deletion strains, strain wtn01, stronger effect = lower value 0.951 | S. cerevisiae strains, strain wild type, stronger effect = lower value 0.972
